# Activity calls are given as the source filed them. How the calls were made is not given here.
# Target: Pantothenate synthetase (Mycobacterium tuberculosis (strain ATCC 25618 / H37Rv)) (UniProt P9WIL5)
# Test: Coupled enzyme confirmation of inhibitors against recombinant Mtb PanC (AID 375);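 further: 0% = full reaction with vehicle and 100% = no enzyme background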
# Conditions: coupled enzyme assay; at 10 µM, active compounds read high
# Pantothenate synthetase (Mycobacterium tuberculosis (strain ATCC 25618 / H37Rv)), sequence (P9WIL5 whole entry, looked up): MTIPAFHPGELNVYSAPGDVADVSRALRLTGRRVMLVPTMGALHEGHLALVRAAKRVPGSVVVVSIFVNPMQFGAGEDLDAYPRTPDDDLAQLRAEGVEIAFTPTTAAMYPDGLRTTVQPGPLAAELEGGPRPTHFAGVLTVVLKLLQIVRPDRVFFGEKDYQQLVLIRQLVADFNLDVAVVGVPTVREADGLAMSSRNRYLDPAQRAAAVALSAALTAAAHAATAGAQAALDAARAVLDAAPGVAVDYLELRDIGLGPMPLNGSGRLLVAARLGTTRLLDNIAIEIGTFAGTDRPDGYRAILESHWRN
row,SMILES,inhibition
1,Cc1ccc(OCC(O)CN2C(=O)NC(C)(C)C2=O)cc1C (centres undefined),2% (inactive)
2,Cc1ccc(N(C(C)C(=O)Nc2ccc(S(=O)(=O)N3CCOCC3)cc2)S(C)(=O)=O)cc1 (centres undefined),0% (inactive)
3,O=C(C1CCCN(S(=O)(=O)c2ccc(Br)s2)C1)N1CCCCCC1 (centres undefined),0% (inactive)
4,O=C(NC12CC3CC(CC(C3)C1)C2)C1CCCN1C(=O)NC1CCCCC1 (centres undefined),0% (inactive)
5,Cc1cccnc1-n1c(CCN2C(=O)c3ccccc3C2=O)nc2ccccc2c1=O,9% (inactive)
6,Cc1noc(C)c1S(=O)(=O)N1CCC(C(=O)N2CCN(Cc3ccc4c(c3)OCO4)CC2)CC1,0% (inactive)
7,CN=c1sc2ccccc2n1CC(O)COCc1ccco1 (centres undefined),0% (inactive)
8,COc1ccc(-c2nnc(SCc3nnc(-c4ccc(Cl)cc4)o3)n2-c2ccccc2)cc1,0% (inactive)
9,CN(C(=O)CSc1nc2c(c(=O)[nH]1)CCCC2)C1CCCCC1,0% (inactive)
10,COc1cc(N2C(=O)CSC23C(=O)Nc2ccccc23)cc(OC)c1OC (centres undefined),0% (inactive)
11,CC(=O)N1CCN(C(=O)COc2ccc(Br)cc2)CC1,0% (inactive)
12,O=C(O)CCc1ccc(-c2cccs2)o1,6% (inactive)
13,COc1ccc(NC(=O)CSc2c(C)nn(-c3nnc(C)c(=O)[nH]3)c2C)cc1,0% (inactive)
14,Cc1cccc(NC2SC(=O)N(c3ccccc3)C2=O)c1 (centres undefined),0% (inactive)
15,Cc1ccc(-c2nc3cc(NC(=O)C(C)C)ccc3o2)cc1C,0% (inactive)
16,O=C(NC1CCCC1)c1ccc(S(=O)(=O)N2CCCC2)cc1,0% (inactive)
17,CCc1nn2c(N3CCOCC3)cc(C)nc2c1-c1ccc(F)cc1,0% (inactive)
18,CC(=O)N1CCN(S(=O)(=O)c2cccc(C(=O)Nc3ccc4c(c3)CCC4)c2)CC1,0% (inactive)
19,COCC(=O)N(c1ccc(C(C)C)cc1)C1C=CS(=O)(=O)C1 (centres undefined),0% (inactive)
20,CC(=O)NC(Cc1ccc(C)cc1)C(=O)NC1CCN(C(=O)c2cnccn2)CC1 (centres undefined),0% (inactive)

row,SMILES,inhibition
1,O=C1C2CC=CCC2C(=O)N1c1ccc(Cc2ccncc2)cc1 (centres undefined),0% (inactive)
2,CCCn1c(=O)c(C(=O)NCc2ccccn2)c(O)c2ccccc21,0% (inactive)
3,CCOc1ccc2cc(C#N)c(SCC(=O)N3CCCC3)nc2c1,0% (inactive)
4,Cc1ccc(C)c(N(CC(=O)NCc2ccco2)C(=O)CCC(=O)Nc2ccccn2)c1,0% (inactive)
5,O=C(Nc1nnc(COc2ccc(F)cc2)s1)c1cccs1,5% (inactive)
6,Cc1cc2c(c(=O)n1C)C(Cc1ccccc1)C(C#N)=C(N)O2 (centres undefined),3% (inactive)
7,Cc1ccc(S(=O)(=O)N2CCCC(c3nnc4n3-c3ccccc3SC4)C2)cc1 (centres undefined),9% (inactive)
8,Cc1cc(C)nc(N2CCC(C(=O)Nc3ccc(Oc4ccccc4)cc3)CC2)n1,0% (inactive)
9,COc1ccc2cc(C(c3nnnn3C3CCCCC3)N3CCCCCC3)c3nnnn3c2c1 (centres undefined),3% (inactive)
10,Brc1ccc(C2=Nn3c(nnc3-c3ccncc3)SC2)cc1,0% (inactive)
11,COc1ccc(NS(=O)(=O)c2c(C)[nH]c(=O)[nH]c2=O)c(OC)c1,0% (inactive)
12,COC(=O)c1c(C(=O)OC)n(CCCN)c2ccc(C)cc12,9% (inactive)
13,O=C(Cn1c(=O)[nH]c2ccsc2c1=O)NC1CCCCCC1,7% (inactive)
14,COc1ccccc1NC(=O)CSc1nnc(CC(=O)Nc2ccccc2)n1C,6% (inactive)
15,Cn1c(=O)cc(NCCc2ccccc2)[nH]c1=O,0% (inactive)
16,O=C(NC1CCCC1)c1cc(-c2cccs2)on1,6% (inactive)
17,O=C(CN(C(=O)CCNC(=O)c1ccco1)c1ccccc1)NC1CCCC1,2% (inactive)
18,O=C(Nc1ncc2c(n1)CC(c1ccccc1)CC2=O)c1ccco1 (centres undefined),3% (inactive)
19,CC(C)(C)n1ncc2c(=O)n(CC(=O)NCc3ccccc3)cnc21,0% (inactive)

# — PubChem BioAssay
